The first test concerns Human papillomavirus type 1a E7 protein (residues 1-88). As to the kind of experiment: HPV1a E7 small-molecule binders, primary screen, biochemical, small-molecule microarray, residues 1-88, 635 nm (AID 1129). The conditions noted are these: small-molecule microarray binding, fluorescence 635 nm; higher = more signal.
The compound `CC(C)C(O)C1C=CC2C(=O)N(C)C(=O)C2N1Nc1ccccc1` (stereo not given) showed a composite z-score of 1.14. In turn, `C=CC[C@]12N=C(c3ccc(OCCCO)cc3)O[C@H]1c1ccccc1N(C)C2=O` gave a composite z-score of 1.2. In turn, `CC(C)(C)OC(=O)CC[C@]1(C(=O)O)N=C(c2ccc(OCCCO)cc2)O[C@H]1c1ccccc1CN=[N+]=[N-]` gave a composite z-score of 0.251. Compound `COc1ccc(NN2C(C(O)c3ccco3)C=CC3C(=O)N(C4CCCCC4)C(=O)C32)cc1` (stereo not given) yielded a composite z-score of 1.22. `CCOC(=O)[C@H]1C/C=C/C[C@H](C(=O)OCC)C(=O)O[C@H]2[C@@H](OC)O[C@H](CO)[C@@H](OC(=O)CCc3ccccc3)[C@@H]2OC1=O` yielded a composite z-score of -0.267. As for `COCCOC(=O)N1C(=O)[C@@]2(c3cc(C#CCNC(N)=O)ccc31)[C@H](C(=O)N1CCCCCCC1)[C@H]1C(=O)O[C@H](c3ccccc3)[C@H](c3ccccc3)N1[C@@H]2c1ccc(O)cc1`, the composite z-score was determined as 1. As for `O=C1c2ccccc2[C@](Cc2ccccc2I)(C(=O)NCc2ccccc2)[C@H](c2ccc(CO)cc2)N1C1CCCCC1`, the composite z-score is 1.2. Take `C=CCOC(=O)[C@H]1[C@@H]2C(=O)O[C@@H](c3ccccc3)[C@@H](c3ccccc3)N2[C@@H](c2ccc(OCCOC(=O)[C@H]3C[C@H]4C(=O)N[C@@H](Cc5ccccc5)C(=O)N4[C@H]3c3ccc(O)cc3)cc2)[C@]12C(=O)Nc1ccc(I)cc12`: the composite z-score came to 1.14. Compound `COCCCNC(=O)[C@@]1(Sc2ccc(C)cc2)CC(=O)N(Cc2cc(C(F)(F)F)cc(C(F)(F)F)c2)[C@@H]1c1ccc(CO)cc1` had a composite z-score of 0.566. Same read-out and setting: as for `C=CCN1C(=O)[C@@]2(CCC(=O)OC(C)(C)C)N=C(c3ccc(OCCCO)cc3)O[C@H]2c2ccccc21`, the figure is 0.909. Turning to `C=CCNC(=O)[C@@H]1[C@H]2C(=O)O[C@H](c3ccccc3)[C@H](c3ccccc3)N2[C@H](c2ccccc2OCCO)[C@@]12C(=O)N(C(=O)OCCOC)c1ccc(C#CC3=CCCCC3)cc12`, the composite z-score turned out to be 1.19. Same read-out and setting: the same measure for `COc1ccc(C(O)C2C=CC3C(=O)N(c4ccccc4)C(=O)C3N2Nc2ccc(C#N)cc2)c2ccccc12` (stereo not given): 1.25; for `COCCOC(=O)N1C(=O)[C@@]2(c3cc(C#CC4(O)CCCCCC4)ccc31)[C@H](c1ccccc1OCCO)N1[C@H](c3ccccc3)[C@H](c3ccccc3)OC(=O)[C@H]1[C@@H]2C(N)=O`: 1.18.

Turning to `C[C@]1(C(=O)NC2CC2)c2ccccc2C(=O)N(Cc2ccc(OC(F)(F)F)cc2)[C@H]1c1ccc(CO)cc1`, the composite z-score stood at 0.722. `C#CCNC(=O)[C@H](Cc1ccccc1)NC(=O)[C@@H](N=[N+]=[N-])C(C)C`: the composite z-score is 0.873. `CC(C)(C)OC(=O)CC[C@]1(C(=O)NCCN2CCOCC2)N=C(c2ccc(OCCCO)cc2)O[C@H]1c1ccccc1` gave a composite z-score of 0.358. `[N-]=[N+]=NCc1ccccc1C[C@]1(C(=O)NCC(O)CO)N=C(c2ccc(OCCCO)cc2)O[C@H]1c1ccccc1CN=[N+]=[N-]` (stereo not given in full) came in with a composite z-score of 1.2. In turn, `COc1cc2c(cc1OC)CN(C(=O)[C@@H]1[C@H]3C(=O)O[C@H](c4ccccc4)[C@H](c4ccccc4)N3[C@H](c3ccccc3OCCO)[C@@]13C(=O)Nc1ccc(C#CC4(O)CCCCCC4)cc13)CC2` yielded a composite z-score of 1.17. On the same count and under the same terms, the same measure for `C[C@@H](OCc1ccccc1)C1NC(=O)[C@@]23C(=O)N[C@@H](Cc4ccccc4)C2[C@H](C)[C@@]2(C)O[C@H]2C3/C=C/C/C=C\CNC(=O)CNC1=O` (stereo not given in full): -0.668.

The compound `COCCCNC(=O)[C@]1(CCC(=O)OC(C)(C)C)N=C(c2ccc(OCCCO)cc2)O[C@@H]1c1ccccc1` showed a composite z-score of 1.26. Compound `CN(C)C(=O)[C@@]1(Cc2ccccc2N=[N+]=[N-])COC(c2ccc(OCCCO)cc2)=N1` displayed a composite z-score of 1.22.

`CCCc1cccc(=O)o1` had a composite z-score of 0.799.

For `CC(C)C[C@@H]1NC(=O)[C@H]2C[C@@H](C(=O)NCCCCCC[N+](C)(C)C)[C@@H](c3cccc(OCCO)c3)N2C1=O`, the composite z-score was determined as 0.381. Regarding `[N-]=[N+]=Nc1ccccc1C[C@]1(C(=O)NCc2ccccc2)N=C(c2ccc(OCCCO)cc2)O[C@H]1c1ccccc1`, the composite z-score worked out at 1.24.

Consider `C[C@@H]1ON(c2ccc(C(=O)OC(C)(C)C)cc2)[C@H](c2ccc(Br)cc2)[C@H]1C(=O)N1C(=O)OC[C@H]1Cc1ccccc1`, for which the composite z-score was found to be 1.05.

For the next test, the target named is Focal adhesion kinase 1 (Homo sapiens) (UniProt Q05397). As to the kind of experiment: small-molecule microarray binders of FAK, primary screen, biochemical, 635/667 nm fluorescence, BSA, DTT (AID 1130).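 Also: composite of spot emission at 667 nm and signal to noise over triplicate slides.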 The conditions noted are these: PTK2 binding, 635 nm fluorescence, higher = more signal.
Sequence of Focal adhesion kinase 1 (Homo sapiens) (Q05397 whole entry, looked up): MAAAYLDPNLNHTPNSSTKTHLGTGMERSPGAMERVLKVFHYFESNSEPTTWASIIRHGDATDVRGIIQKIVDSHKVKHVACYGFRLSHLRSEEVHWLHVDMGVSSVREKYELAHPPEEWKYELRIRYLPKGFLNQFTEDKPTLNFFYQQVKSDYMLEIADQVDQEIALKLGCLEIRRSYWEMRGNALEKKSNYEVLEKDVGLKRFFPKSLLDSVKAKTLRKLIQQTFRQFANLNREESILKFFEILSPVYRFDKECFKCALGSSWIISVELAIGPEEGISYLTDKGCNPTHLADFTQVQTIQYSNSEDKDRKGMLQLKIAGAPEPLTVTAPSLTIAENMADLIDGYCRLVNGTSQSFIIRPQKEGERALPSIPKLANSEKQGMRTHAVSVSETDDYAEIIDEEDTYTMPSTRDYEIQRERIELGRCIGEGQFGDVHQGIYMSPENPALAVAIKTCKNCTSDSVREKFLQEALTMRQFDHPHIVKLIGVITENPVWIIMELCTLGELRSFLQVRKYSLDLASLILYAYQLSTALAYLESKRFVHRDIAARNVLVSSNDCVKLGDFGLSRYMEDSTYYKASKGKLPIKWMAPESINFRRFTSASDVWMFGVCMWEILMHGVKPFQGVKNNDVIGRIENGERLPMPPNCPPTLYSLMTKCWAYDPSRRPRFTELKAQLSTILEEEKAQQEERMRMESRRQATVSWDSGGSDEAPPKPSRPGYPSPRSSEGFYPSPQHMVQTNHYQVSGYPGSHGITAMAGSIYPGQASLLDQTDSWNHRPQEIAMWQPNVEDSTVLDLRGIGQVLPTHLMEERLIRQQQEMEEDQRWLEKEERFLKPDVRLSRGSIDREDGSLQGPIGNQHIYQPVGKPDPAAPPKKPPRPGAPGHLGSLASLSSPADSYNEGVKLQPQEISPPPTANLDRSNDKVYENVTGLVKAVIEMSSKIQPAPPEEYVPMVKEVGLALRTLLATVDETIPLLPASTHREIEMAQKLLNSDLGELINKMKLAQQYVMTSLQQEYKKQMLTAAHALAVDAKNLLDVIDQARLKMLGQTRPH
As to `Cc1ccc(S[C@]2(C(=O)NCC(F)(F)F)CC(=O)N(Cc3ccccc3)[C@@H]2c2ccc(CO)cc2)cc1`, the composite z-score is -0.0414. On to `O=C1O[C@@H](c2ccccc2)[C@@H](c2ccccc2)N2[C@@H](c3ccccc3OCCO)[C@]3(C(=O)Nc4ccccc43)[C@@H](C(=O)NC[C@H](O)c3ccccc3)[C@H]12`, for which the composite z-score was determined as 0.682. For the compound `COc1ccc([Si](C)(C)[C@@H]2[C@@H](CC(=O)N3CCC[C@H]3CO)O[C@]3(C(=O)N(Cc4ccc(N5C(=O)c6cccc7cccc5c67)cc4)c4ccccc43)[C@H]2C)cc1`, the composite z-score turned out to be 0.566. In the case of `O=C1NC(=O)C2C1C=CC(C(O)c1ccc(Br)cc1)N2Nc1ccccn1` (stereo not given), the composite z-score was 0.231. On to `O=C1C2C=CC(C(O)c3cc(C(F)(F)F)cc(C(F)(F)F)c3)N(Nc3ccc([N+](=O)[O-])cc3)C2C(=O)N1c1ccccc1` (stereo not given), for which the composite z-score is 0.681. In turn, `O=C1O[C@@H](c2ccccc2)[C@@H](c2ccccc2)N2[C@@H](c3ccccc3OCCO)[C@]3(C(=O)Nc4ccc(C#CCCO)cc43)[C@@H](C(=O)Nc3nc4ccccc4s3)[C@H]12` gave a composite z-score of 0.487. In the case of `COc1ccccc1CN1C(=O)c2ccccc2[C@](Cc2ccccc2I)(C(=O)NC(C)C)[C@@H]1c1ccc(CO)cc1`, the composite z-score is 0.629. In turn, `COC(=O)C(CC#Cc1ccc2c(c1)[C@]1(C(=O)N2)[C@H](C(=O)O)[C@H]2C(=O)O[C@H](c3ccccc3)[C@H](c3ccccc3)N2[C@@H]1c1ccccc1OCCO)C(=O)OC` registered a composite z-score of 0.712. `CC(C)NC(=O)[C@@]1(C)c2ccccc2C(=O)N(C(C)C)[C@H]1c1ccc(CO)cc1`: the composite z-score came to 0.0394.

Turning to `NCCCCCCNC(=O)[C@@H]1C[C@@H]2C(=O)N3CCC[C@H]3C(=O)N2[C@@H]1c1ccc(O)cc1`, the composite z-score was 0.439. On to `CC(C)C(O)C1C=CC2C(=O)N(C)C(=O)C2N1Nc1ccccc1` (stereo not given), for which the composite z-score amounted to 0.746.

As for `C=CC[C@]12N=C(c3ccc(OCCCO)cc3)O[C@H]1c1ccccc1N(C)C2=O`, the composite z-score is 1.37. The compound `CC(C)(C)OC(=O)CC[C@]1(C(=O)O)N=C(c2ccc(OCCCO)cc2)O[C@H]1c1ccccc1CN=[N+]=[N-]` displayed a composite z-score of -0.171. In the case of `COc1ccc(NN2C(C(O)c3ccco3)C=CC3C(=O)N(C4CCCCC4)C(=O)C32)cc1` (stereo not given), the composite z-score worked out at 0.653. Consider `CCOC(=O)[C@H]1C/C=C/C[C@H](C(=O)OCC)C(=O)O[C@H]2[C@@H](OC)O[C@H](CO)[C@@H](OC(=O)CCc3ccccc3)[C@@H]2OC1=O`, for which the composite z-score is -0.542. The same measure, in the same setting: the same measure for `COCCOC(=O)N1C(=O)[C@@]2(c3cc(C#CCNC(N)=O)ccc31)[C@H](C(=O)N1CCCCCCC1)[C@H]1C(=O)O[C@H](c3ccccc3)[C@H](c3ccccc3)N1[C@@H]2c1ccc(O)cc1`: 0.478; for `O=C1c2ccccc2[C@](Cc2ccccc2I)(C(=O)NCc2ccccc2)[C@H](c2ccc(CO)cc2)N1C1CCCCC1`: 0.699.

Compound `C=CCOC(=O)[C@H]1[C@@H]2C(=O)O[C@@H](c3ccccc3)[C@@H](c3ccccc3)N2[C@@H](c2ccc(OCCOC(=O)[C@H]3C[C@H]4C(=O)N[C@@H](Cc5ccccc5)C(=O)N4[C@H]3c3ccc(O)cc3)cc2)[C@]12C(=O)Nc1ccc(I)cc12` had a composite z-score of 0.665. The same measure, in the same setting: as for `COCCCNC(=O)[C@@]1(Sc2ccc(C)cc2)CC(=O)N(Cc2cc(C(F)(F)F)cc(C(F)(F)F)c2)[C@@H]1c1ccc(CO)cc1`, the figure is 0.813; as for `C=CCN1C(=O)[C@@]2(CCC(=O)OC(C)(C)C)N=C(c3ccc(OCCCO)cc3)O[C@H]2c2ccccc21`, 1.54; as for `C=CCNC(=O)[C@@H]1[C@H]2C(=O)O[C@H](c3ccccc3)[C@H](c3ccccc3)N2[C@H](c2ccccc2OCCO)[C@@]12C(=O)N(C(=O)OCCOC)c1ccc(C#CC3=CCCCC3)cc12`, 0.636. `COc1ccc(C(O)C2C=CC3C(=O)N(c4ccccc4)C(=O)C3N2Nc2ccc(C#N)cc2)c2ccccc12` (stereo not given) gave a composite z-score of 0.0632.

In the case of `COCCOC(=O)N1C(=O)[C@@]2(c3cc(C#CC4(O)CCCCCC4)ccc31)[C@H](c1ccccc1OCCO)N1[C@H](c3ccccc3)[C@H](c3ccccc3)OC(=O)[C@H]1[C@@H]2C(N)=O`, the composite z-score worked out at 0.639. In turn, `C[C@]1(C(=O)NC2CC2)c2ccccc2C(=O)N(Cc2ccc(OC(F)(F)F)cc2)[C@H]1c1ccc(CO)cc1` returned a composite z-score of 0.576. Same read-out and setting: as for `C#CCNC(=O)[C@H](Cc1ccccc1)NC(=O)[C@@H](N=[N+]=[N-])C(C)C`, the figure is 0.146; as for `CC(C)(C)OC(=O)CC[C@]1(C(=O)NCCN2CCOCC2)N=C(c2ccc(OCCCO)cc2)O[C@H]1c1ccccc1`, 0.75; as for `[N-]=[N+]=NCc1ccccc1C[C@]1(C(=O)NCC(O)CO)N=C(c2ccc(OCCCO)cc2)O[C@H]1c1ccccc1CN=[N+]=[N-]` (stereo not given in full), 0.116. `COc1cc2c(cc1OC)CN(C(=O)[C@@H]1[C@H]3C(=O)O[C@H](c4ccccc4)[C@H](c4ccccc4)N3[C@H](c3ccccc3OCCO)[C@@]13C(=O)Nc1ccc(C#CC4(O)CCCCCC4)cc13)CC2` displayed a composite z-score of -0.0242. `C[C@@H](OCc1ccccc1)C1NC(=O)[C@@]23C(=O)N[C@@H](Cc4ccccc4)C2[C@H](C)[C@@]2(C)O[C@H]2C3/C=C/C/C=C\CNC(=O)CNC1=O` (stereo not given in full): the composite z-score is 0.193. The same measure, in the same setting: as for `COCCCNC(=O)[C@]1(CCC(=O)OC(C)(C)C)N=C(c2ccc(OCCCO)cc2)O[C@@H]1c1ccccc1`, the figure is 0.807. With `CN(C)C(=O)[C@@]1(Cc2ccccc2N=[N+]=[N-])COC(c2ccc(OCCCO)cc2)=N1`, the composite z-score worked out at 0.947.

Turning to `CCCc1cccc(=O)o1`, the composite z-score turned out to be 0.106. Still for that read-out and setting: the same measure for `CC(C)C[C@@H]1NC(=O)[C@H]2C[C@@H](C(=O)NCCCCCC[N+](C)(C)C)[C@@H](c3cccc(OCCO)c3)N2C1=O`: 0.125; for `[N-]=[N+]=Nc1ccccc1C[C@]1(C(=O)NCc2ccccc2)N=C(c2ccc(OCCCO)cc2)O[C@H]1c1ccccc1`: 0.0541. As to `C[C@@H]1ON(c2ccc(C(=O)OC(C)(C)C)cc2)[C@H](c2ccc(Br)cc2)[C@H]1C(=O)N1C(=O)OC[C@H]1Cc1ccccc1`, the composite z-score is -0.204.

The values above are taken from PubChem BioAssay.
